In PubChem BioAssay AID372 (MTDP, 2006):
Screen size: about 100,000 compounds; about 770 (0.77%) were called active. This excerpt belongs to a sample that is enriched for actives. Values without a mark were called inactive. No stated cut-off is given here; in the data, active means inhibition above about 50%; inactive means the rest.

Biological target: Gag-Pol polyprotein (Human immunodeficiency virus type 1 group M subtype B (isolate HXB2)) (UniProt P04585)
Test: RNase H inhibition, HIV 1 Gag Pol polyprotein, FRET biochemical assay, screening (AID 372)
Details: HIV-1 RT RNase H, FRET RNA/DNA substrate fluorescence; at 10 µM; hits give high values

Row | SMILES | inhibition
1 | COc1ccc2oc(=O)c(-c3csc(Nc4ccc(C(C)=O)cc4)n3)cc2c1 | 1%
2 | CCN(CC)c1ccc(-n2c(O)c(C3=c4ccccc4=NC3=O)sc2=S)cc1 | 50% (active)
3 | CC1CCN(Cc2c(O)ccc3c(=O)c(-c4ccc(Cl)cc4)coc23)CC1 | 0%
4 | Cc1ccccc1C(=O)NNC(=S)Nc1ccccc1 | 7%
5 | O=C(Cc1csc(-c2ccccc2)n1)Nc1nccs1 | 0%
6 | Cc1ccc(OCCOc2ccc(Br)cc2/C=C2\SC(=S)NC2=O)c(C)c1 | 46%
7 | COc1ccc(CC(=O)NNC(=O)c2ccc(Cl)cc2)cc1OC | 9%
8 | CCN(CC)CCN1C(=O)C(=O)/C(=C(/O)c2ccccc2)C1c1cccc([N+](=O)[O-])c1 (stereo not given) | 1%
9 | Cc1cc(C)cc(NC(=O)C(C)N2C(=O)c3ccccc3C2=O)c1 (stereo not given) | 0%
10 | O=c1[nH]c(O)c(/C=C2\C=Nc3ccccc32)[nH]1 | 0%
11 | N#Cc1ccccc1COc1ccc(/C=C2/SC(=S)NC2=O)cc1Br | 52% (active)
12 | O=C(/C=C/c1cccc([N+](=O)[O-])c1)Nc1ccc2nn(-c3ccccc3)nc2c1 | 43%
13 | Cc1cc2c(c(=O)o1)C(c1cccs1)C(C#N)=C(N)O2 (stereo not given) | 4%
14 | Cc1cc(C(=O)Nc2cc(-c3nc4ccccc4s3)ccc2Cl)ccc1[N+](=O)[O-] | 52% (active)
15 | COc1cc(/C=C2\SC(N)=NC2=O)cc(Br)c1OCc1cccc2ccccc12 | 30%
16 | O=[N+]([O-])c1ccc(NC(=S)Nc2ccccc2)c(O)c1 | 2%
17 | CC(C)(C)C1(O)CC(C(F)(F)F)=NN1C(=O)c1ccc([N+](=O)[O-])cc1 (stereo not given) | 18%
18 | O=C(Nc1nnc(C(c2ccccc2)c2ccccc2)s1)Nc1ccc(Cl)cc1Cl | 52% (active)
19 | O=C(CSc1nc2ccccc2[nH]1)Nc1cc(Cl)ccc1Cl | 4%
20 | CCCOc1ccccc1/C=C1/SC(N2CCN(c3ccc(Cl)cc3)CC2)=NC1=O | 12%
21 | Cc1cc(Cl)ccc1OCC(=O)Nc1cc(Cl)c(Cl)cc1Cl | 5%
22 | O=C1NC(=S)S/C1=C\c1cccc(OS(=O)(=O)c2cccc([N+](=O)[O-])c2)c1 | 44%

Row | SMILES | inhibition
23 | CC(C)(C)c1ccc(C(=O)NCCSc2ccc(Cl)cc2)cc1 | 19%
24 | COc1ccc(Br)cc1/C=C1\SC(N2CCCC2)=NC1=O | 19%
25 | CCOC(=O)C1=C(C)N=c2s/c(=C\c3ccccc3O)c(=O)n2C1c1ccc(Cl)cc1 (stereo not given) | 21%
26 | O=C(Nc1ccc(-c2nc3ccccc3o2)cc1)c1ccc2ccccc2c1 | 43%
27 | N#C/C(=C\c1cn(CC(=O)Nc2ccccc2)c2ccccc12)C(=O)Nc1ccccc1 | 0%
28 | COC(=O)c1ccc(NC(=O)c2ccc3c(c2)C(=O)N(c2ccc([N+](=O)[O-])cc2)C3=O)cc1 | 52% (active)
29 | C=CCOc1cccc(/C=N/NC(=O)C(=O)Nc2ccc(C)c(C)c2)c1 | 1%
30 | CC(=O)Nc1ccc(C(=O)Nc2ccc(Cl)cc2Cl)cc1 | 0%
31 | CCc1c(C)sc(NC(=O)C2CC3CCC2C3)c1C#N (stereo not given) | 21%
32 | COc1cc(C(=O)NN2C(=O)/C(=C/c3ccc(OC)c(OC)c3)SC2=S)ccc1O | 61% (active)
33 | O=C1NC(=Nc2cccc(O)c2)S/C1=C/C(Cl)=C/c1ccc([N+](=O)[O-])cc1 | 51% (active)
34 | CCOc1cc(/C=C(/C#N)C(=O)Nc2cc(Cl)ccc2Cl)ccc1O | 51% (active)
35 | CCOC(=O)c1[nH]c(C)c(C(=O)N/N=C/c2ccc(-c3ccc(Cl)cc3)o2)c1C | 18%
36 | CCN(CC)CCN1C(=O)C(=O)/C(=C(\O)c2ccc([N+](=O)[O-])cc2)C1c1ccc(OC)cc1 (stereo not given) | 2%
37 | COc1cc(C(=O)N/N=C/c2ccc(OC)c(OC)c2C(=O)O)cc(OC)c1OC | 0%
38 | COc1cc(C2/C(=C(\O)c3ccc(C)cc3)C(=O)C(=O)N2CCCC(=O)O)ccc1O (stereo not given) | 0%
39 | CC(C)(C)NC(=O)C(=O)N/N=C/c1cccc2ccccc12 | 10%
40 | CCc1ccc(OCC(=O)Nc2ccc3c(c2)C(=O)c2ccccc2C3=O)cc1 | 27%
41 | Cc1ccc(OCC2CNC(=O)O2)cc1 (stereo not given) | 10%
42 | Cc1cccc(N2C(=O)NC(=O)/C(=C\C=C\c3ccccc3[N+](=O)[O-])C2=O)c1 | 24%
43 | CN1C(=O)S/C(=C/c2ccc(Sc3ccccc3)o2)C1=O | 52% (active)
44 | Oc1ccccc1N=Cc1c(O)c(I)cc2oc3c(c12)CCCC3 | 14%

Row | SMILES | inhibition
45 | CCOc1ccc(NC(=O)/C(C#N)=C\c2ccc(O)c(OCC)c2)cc1 | 20%
46 | O=c1nc(/C=C/c2ccc(-c3ccc([N+](=O)[O-])cc3Cl)o2)cc(C(F)(F)F)[nH]1 | 20%
47 | COc1cc(/C=N\NC(=O)C2COc3cc4ccccc4cc3O2)ccc1OCc1ccccc1 (stereo not given) | 14%
48 | CC(C)C(=O)NS(=O)(=O)c1ccc(N)cc1 | 5%
49 | NC(=O)CSc1nc(-c2ccccc2)c(-c2ccccc2)o1 | 37%
50 | O=C(O)c1c(Br)c(Br)c(Br)c(Br)c1C(=O)NCCC1=CCCCC1 | 0%
51 | c1ccc(CCCN2CCN(Cc3cccnc3)CC2)cc1 | 5%
52 | COc1ccc(Cl)cc1N(CC(=O)N1CCC(C)CC1)S(=O)(=O)c1ccc(C)c([N+](=O)[O-])c1 | 6%
53 | Cc1cc(/C=N/NC(N)=S)c(C)n1-c1cccc(Cl)c1 | 54% (active)
54 | O=C1NC(=O)N(c2ccc3c(c2)OCO3)C(=O)/C1=C/c1ccc(-c2cccc(Cl)c2)o1 | 53% (active)
55 | O=C(Nc1ccc(I)cc1)c1ccc([N+](=O)[O-])o1 | 0%
56 | COc1cc(/C=C(\C#N)c2nc3ccccc3s2)cc(Br)c1O | 5%
57 | CCc1c(C#N)c(N)nc(SCC(=O)c2ccc(C)cc2)c1C#N | 13%
58 | Cc1c(CCNC(=O)c2ccccc2)c2ccccc2n1Cc1ccccc1 | 57% (active)
59 | COC(=O)c1ccc(COc2ccc3c(c2)oc(=O)c2cc(OC)ccc23)cc1 | 59% (active)
60 | COc1cccc(Nc2c([N+](=O)[O-])c(=O)n(-c3ccccc3)c3ccccc23)c1 | 15%
61 | COc1ccc2oc(=O)c(-c3csc(Nc4ccccc4Br)n3)cc2c1 | 8%
62 | O=C(NC1CCCCC1)c1cccc(C(F)(F)F)c1 | 11%
63 | S=C(Nc1ccccc1)N1CCN(C(=S)Nc2ccccc2)CC1 | 9%
64 | CC1=NN(c2ccc(S(N)(=O)=O)cc2)C(=O)/C1=C\c1ccc(-c2ccc(Cl)c([N+](=O)[O-])c2)o1 | 80% (active)
65 | COc1ccc2c(c1)-c1c(ssc1=S)C(C)(C)N2C(=O)c1ccc(OC)c(OC)c1 | 4%
